Eya2 phos inh: blocks the phosphatase activity of human Eya2; Potency, µM (top dose mostly 76.9 µM), for inactives: at the highest dose activity, negative = inhibition, hits mostly inhibitors; 330,000 compounds, 0.006% hits; recombinant Eya2, OMFP fluorescence dephosphorylation (OMFP is methylfluorescein phosphate); O00167; AID 488837; further: potency means the concentration at half of the fitted maximal effect
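Eya2 protein (added as 0.2 uM solution) was preincubated with compound for 10 min at ambient temperature in 50 mM HEPES pH 7.5, 50 mM NaCl, 5 uM MgCl2, 0.05% BSA, 1 mM DTT. OMFP (added at 50 uM) then reacted 10 min; fluorescence read at 485/525 nm.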
L3MBTL1 block: L3MBTL1 (human) inhibition; Potency, µM (series often up to 57.1 µM), for the others: at the top dose activity, negative = inhibition, hits mostly inhibitors; Q9Y468; AID 485360; AlphaScreen L3MBTL1–H3K9me1 peptide binding; 230,000 compounds, 0.66% hits; further: potency means the concentration at half of the fitted maximal effect; nearly all actives have a fitted effect of over 60% in size
Target sequence (Q9Y468 whole entry, looked up): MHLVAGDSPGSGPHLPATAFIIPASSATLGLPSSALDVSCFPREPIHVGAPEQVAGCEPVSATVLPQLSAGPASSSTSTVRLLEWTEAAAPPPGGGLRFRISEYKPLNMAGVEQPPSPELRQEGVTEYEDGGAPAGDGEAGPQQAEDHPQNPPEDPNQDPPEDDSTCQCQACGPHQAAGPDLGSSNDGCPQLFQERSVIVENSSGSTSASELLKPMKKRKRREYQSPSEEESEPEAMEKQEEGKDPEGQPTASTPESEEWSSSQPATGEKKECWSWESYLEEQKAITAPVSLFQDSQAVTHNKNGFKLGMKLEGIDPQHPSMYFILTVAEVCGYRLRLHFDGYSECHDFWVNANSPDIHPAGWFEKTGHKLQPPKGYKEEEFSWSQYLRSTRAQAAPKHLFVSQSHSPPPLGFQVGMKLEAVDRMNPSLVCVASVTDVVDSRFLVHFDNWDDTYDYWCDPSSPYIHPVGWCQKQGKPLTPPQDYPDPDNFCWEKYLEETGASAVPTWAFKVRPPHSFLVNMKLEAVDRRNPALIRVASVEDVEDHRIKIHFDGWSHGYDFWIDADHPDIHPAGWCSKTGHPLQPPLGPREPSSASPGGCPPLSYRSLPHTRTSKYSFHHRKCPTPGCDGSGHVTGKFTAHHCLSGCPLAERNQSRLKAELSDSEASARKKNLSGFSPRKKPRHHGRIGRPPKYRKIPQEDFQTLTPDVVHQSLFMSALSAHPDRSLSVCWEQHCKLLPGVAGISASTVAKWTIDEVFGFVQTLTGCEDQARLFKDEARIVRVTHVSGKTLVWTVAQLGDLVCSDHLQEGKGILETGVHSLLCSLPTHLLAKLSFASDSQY
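First, the protein-peptide complex forms for 30 min at room temperature (L3MBTL1 50 nM, biotinylated H3K9me1 peptide 75 nM). Next, compounds are pin-transferred and incubated 30 min. Finally, AlphaScreen beads are added and read after 30 min.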
Six1-Eya2 inh: inhibitors of human Six1/Eya2 interaction. AlphaScreen GST-Six1/His-Eya2 binding, biochemical; hits give low values. activity change, % (no concentration beside the values). AID 651725. 360,000 compounds, 0.56% hits. Q15475+O00167; in the data active means activity change below about -65%; inconclusive means mostly about -30% to -63%
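Six1/Eya2 binding was read as AlphaScreen signal after compounds were pinned into GST-Six1 plus His-tagged Eya2 (5X stock 250/500 nM) in pH 8.0 Tris/NaCl/TCEP buffer, beads added, then incubated 1 h, 37 C, dark.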
uPA generation: inhibitors of cell surface uPA generation | cell surface uPA generation assay, qHTS | Potency, µM (highest dose often 38.3 µM), for inactives: at the highest dose activity change, negative = inhibition, hits mostly inhibitors | 330,000 compounds, 0.31% hits; active means well fitted inhibition curve with a large enough effect; inconclusive means small, poorly fitted or top-dose-only effect; inactive means no such curve, though single readings can be large or run the other way; tested in mouse RAW 264.7 cells; further: potency means the concentration at half of the fitted maximal effect; nearly all actives have a fitted effect of over 55% in size
CtBP-E1A inh: CtBP/E1A binding inhibition; AlphaScreen GST-E1A/His-CtBP binding, 1536-well; hits give low values; activity change, % (no concentration beside the values); 340,000 compounds, 0.49% hits; AID 651724; in the data active means activity change below about -65%; inconclusive means mostly about -30% to -63%
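Protein mix (5X: 125 nM each GST-E1A, His-CtBP) was incubated with pinned compound 2 h at 37 deg C in dark, in 50 mM Tris pH 8.0 buffer with 300 mM NaCl. Glutathione donor and nickel acceptor beads followed; AlphaScreen signal read after 1 h.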
USP2a block: USP2a (human) protease inhibition; AID 463254; O75604; Potency, µM (top dose mostly 38.3 µM), for the others: top-dose activity change, negative = inhibition, most hits filed as inhibitors; 330,000 compounds, 0.01% hits; USP2 core, Ub-CHOP2 coupled fluorogenic reporter, 485/531;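 further: potency means the concentration at half of the fitted maximal effect; plate controls were DMSO wells for no effect and full inhibition by NEM control for full effect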
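Deubiquitinase activity read as fluorescence (485/531 nm) after Ub-CHOP2 cleavage activates the enterokinase reporter on its substrate; USP2 core 10nM, Ub-CHOP2 and substrate 25nM each, 30min compound preincubation then 60min RT; data normalized to NEM, curves fitted.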
The depositor's hits bear a star; ? = inconclusive; . = no result given; [ ] = dose if it differs, or a comment. Only some compounds are listed: those with a hit (about 1.2% of all), similar ones and a draw of the others. Unless noted, the call rests on the fitted dose curve; in most records, active means well fitted curve in the direction sought with a large enough effect; inconclusive means small, poorly fitted or top-dose-only effect, or another doubt; inactive means no such curve, though single readings can be large; an effect the other way counts as inactive or inconclusive. Unless noted, on the % scale 0 is the no-effect control and ±100 the full control effect.

SMILES	Eya2 phos inh	L3MBTL1 block	Six1-Eya2 inh	uPA generation	CtBP-E1A inh	USP2a block
COCc1cc(C)nc(OCC(=O)N/N=C/c2ccccc2O)c1C#N	2%	-24%	-91*	3%	-84*	1%
COCC(=O)N(C)C[C@H]1Oc2ncc(C#C[C@H](C)O)cc2C(=O)N([C@@H](C)CO)C[C@H]1C	.	.	-11	.	?	.
COc1ccc(CNC(=O)c2cc3c(C)nc4ccccc4c3o2)c(OC)c1	12%	.	?	?	-29	0%
O=C1NC(=O)N(Cc2ccccc2)CC1Br (centres undefined)	.	.	6	-2%	13	.
COc1cc(-c2noc(C)c2C#Cc2ccsc2)cc(OC)c1OC	8%	11%	14	2µM*	.	2%
CCOC(=O)c1c(C)[nH]c(C)c1C(=O)COc1ncnc2cc([N+](=O)[O-])ccc12	-7%	-17%	-76*	0%	-70*	-1%
Nc1nonc1-n1nnc(C(=O)N/N=C/c2cccc(Cl)c2Cl)c1CN1CCCC1	-7%	.	13	1%	6	-1%
C/C(=N\NC(=O)CNC(=O)c1cccs1)c1ccc(Cl)c(Cl)c1	-8%	.	-6	-4%	-11	3%
CC(=O)Oc1ccc(/C=C/c2nc3ccccc3c(=O)o2)cc1	1%	-3%	-20	-10%	-20	2%
NC(=O)CCCn1c(C(=O)c2ccc(Cl)cc2)c2ccc([N+](=O)[O-])cc2[n+]1[O-]	12%	-14%	3	1.4µM*	-11	0%
O=C(c1ccccc1)c1ccccc1C(=O)N1CCN(C(=O)c2ccccc2)CC1	-1%	-1%	4	-3%	6	1%
O=C(c1ccco1)N1CCN(C(=O)c2cc(-c3ccccn3)nc3ccc(Cl)cc23)CC1	-17%	9%[11.4 µM]	-87*	1%	-92*	1%
CCCCn1c(O)c(N=NC(=O)c2ccccc2NS(=O)(=O)c2cccs2)c2ccccc21	-4%	-14%	-20	5%	-16	2%
O=C1C=C(N2CCN(c3ccccn3)CC2)C(=O)c2c(O)ccc(O)c21	.	.	-13	0%	-12	.
COc1ccc(C(=O)Nc2ccccc2C(=O)Nc2ccccc2C(=O)O)cc1	4%	0%[2.29 µM]	-66*	-14%	-77*	3%
COc1ccccc1Nc1ccc2c(O)cc(S(=O)(=O)O)cc2c1	.	.	-79*	-4%	-88*	.
CC1NC(=O)NC1CCCCCC(=O)NCCc1ccccc1 (centres undefined)	12%	1.4µM*	4	3%	10	1%
O=c1[nH]c2ccccc2c2nc3ccccn3c12	-10%	3%	?	-9%	?	-3%
CCOc1cc(CNc2ccc3c(c2)OCCO3)cc(Br)c1OCC	-18%	?	-67*	-18%	?	2%
COc1cccc(CN2CC(C(=O)NCCN3CCOCC3)CCC2=O)c1 (centres undefined)	12%	.	-1	-1%	4	1%
O=C(NN=Cc1c(O)ccc2ccccc12)c1ccncc1	.	.	-89*	-9%	?	.
O=C1NC(=Nc2ccc(O)cc2)S/C1=C/c1ccco1	14%	.	0	-13%	-3	3%
COc1cc(NC(=O)c2cnc(NCc3ccccc3)nc2C)cc(OC)c1OC	-6%	.	4	-7%	2	-1%
COc1ccc2c(c1OC)CN1CCc3cc4c(cc3[C@@H]1[C@@H]2O)OCO4	8%	-3%	-5	-2%	-2	0%
CCN(CC)Cc1oc(CO)cc(=O)c1O	11%	1.1µM*	-4	2%	0	-1%
SMILES	Eya2 phos inh	L3MBTL1 block	Six1-Eya2 inh	uPA generation	CtBP-E1A inh	USP2a block
CC(=NNc1nc2ccccc2o1)c1ncccn1	.	.	-90*	-8%	0	.
CNC(=S)N/N=C/c1cc(Br)cc(Br)c1O	-13%	2µM*	-90*	-7%	-97*	9%
CC(C)(C)C1=CC(=Nc2ccccc2N)C=C(C(C)(C)C)C1=O	2%	2%	-81*	4%	-79*	0%
COc1ccc2nc(-c3ccccn3)[nH]c2c1	-1%	.	-24	?	-21	-2%
Cc1ccc(OCC(=O)N/N=C\c2ccc(-c3cccc(C(=O)O)c3)o2)c(C)c1	3%	5.6µM*	?	4%	-4	1%
CCOC(=O)c1ccc(NC(=O)CC2S/C(=N/N=C3/NC(=O)CS3)NC2=O)cc1 (centres undefined)	-13%	.	?	0%	?	2%
CCOC(=O)c1ccc(Nc2cc(C)nc(-c3ccccc3)n2)cc1	?	.	-19	5µM*	.	-7%
CCc1ccccc1NC(=O)CN1CCN(C(=O)CNC(=O)c2ccc(-c3ccccc3)cc2)CC1	4%	1%	0	3.2µM*	2	-2%
C=CCOc1c(Br)cc(CNc2ccc3[nH]c(=O)[nH]c3c2)cc1OCC	1%	-14%	?	-7%	-14	4%
C/C(=N\NC(=O)c1ccc(Cn2cc(Br)cn2)o1)c1ccc(NC(=O)c2ccoc2C)cc1	5%	.	-13	-2%	-6	-7%
COC(=O)c1ccc(NC(=O)c2cccc(C)c2[N+](=O)[O-])cc1	8%	-7%	7	9%	.	-1%
COc1cc(C(=O)Nc2ccc(C(F)(F)F)cc2)ccc1OCC(=O)N1CCOCC1	-10%	5%	-5	-4%	11	-1%
CC(=C\c1ccco1)/C=C1/SC(=S)N(CC(=O)O)C1=O	10%	40µM*	-10	2%	-2	0%
Cc1ccc(Cn2ccsc2=NC(=O)CCl)cc1	8%	.	9	2µM*	8	8%
CCCN(CCC)CCCNC(=O)C1CCC(CNS(=O)(=O)c2cccc3nsnc23)CC1 (centres undefined)	-13%	.	-15	2%	-16	2%
Cc1cc(-c2n[nH]c(=S)n2/N=C/c2cc([N+](=O)[O-])ccc2Cl)n[nH]1	-4%	-4%	-80*	-7%	-81*	1%
O=C(N/N=C/c1ccc(-c2ccccc2[N+](=O)[O-])o1)c1cncc(Br)c1	-1%	-6%	-78*	6%	-66*	3%
COc1ccc2ccc3c(c2c1)N=CC1(O3)N(C)c2ccccc2C1(C)C (centres undefined)	-3%	32µM*	-7	-21%	4	-3%
CC(/C=C/c1ccccc1)=N/NC(=O)c1cnccn1	0%	-5%	-86*	0%	-5	0%
CCCC(=O)NC(c1ccc(C(C)C)cc1)c1ccc2cccnc2c1O (centres undefined)	4%	2%	?	-9%	-65*	-2%
CCCC(=O)NC(c1ccccc1Cl)c1ccc2cccnc2c1O (centres undefined)	6%	3%	-85*	-7%	?	-2%
COc1cc(NC(=O)COC(=O)c2[nH]c(C)c(C(C)=O)c2C)cc(OC)c1	-16%	-2%	-8	-4%	-8	0%
O=C(CCO)c1ccc(O)cc1	6%	3.5µM*	?	0%	-2	1%

Assay outcomes: PubChem, National Center for Advancing Translational Sciences (NCATS)
